NS1 inh: blocks influenza NS1 protein function. hit rate 0.4% among 270,000. Potency, µM (titrated, usually from 46.1 µM), for the others: top-dose activity, positive = more growth. AID 2326; calls by dose curve; note: potency is the fitted concentration of half-maximal effect; actives are rising curves; nearly all actives have a fitted effect of over 50% in size
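S. cerevisiae expressing influenza A NS1, grown in glucose, washed, then diluted 1:100 into pH 6.0 -URA galactose medium with 23 nl compound. Growth recovery read as OD600; NS1-free strain serves as control.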
Pf growth 96h: P. falciparum growth inhibition at 96 hours; P. falciparum luciferase reporter growth, 96 h; Potency, µM (titrated, usually from 28.7 µM), inactives show at the top dose activity change, negative = inhibition, usual class: inhibitors; hit rate 6.9% among 320,000; note: potency is the fitted concentration of half-maximal effect; % is set by controls: 0 for no effect and ±100 for the full control effect
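Two-generation exposure (96 h) targets delayed-death phenotype. Reporter parasites carrying integrated firefly luciferase, in red cells at 2% hematocrit and 0.05% parasitemia final, kept at 37 C, 5% CO2; luminescence loss indicates inhibition.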
CHX counter: affects cycloheximide protein synthesis inhibition readout, counter-screen | cell reporter, cycloheximide protein synthesis inhibition counterscreen | max response, % | hit rate 12% among 300,000 | AID 2314; in the data active = max response mostly above about 13%, no sharp cut-off; inactive = mostly below about 14%; note: read at 38.3 µM for the half of the compounds with a filed dose; 0% is about no effect
Pf growth 48h: inhibits P. falciparum growth in the first generation, 48 h; P. falciparum luciferase growth in erythrocytes, 48 h; Potency, µM (doses to about 28.7 µM), for the others: top-dose activity change, negative = inhibition, hits mostly inhibitors; hit rate 5.9% among 310,000; AID 504832; note: potency is the fitted concentration of half-maximal effect; % is set by controls: 0 for no effect and ±100 for the full control effect
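Firefly luciferase activity from engineered P. falciparum reports growth; inhibitors lower the luminescent signal. Cultures contained 2% hematocrit erythrocytes at 0.1% final parasitemia.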
Shiga inhibitor: blocks Shiga toxin action in Vero cells | AID 2315 | inhibition, % at 38.7 µM | Vero cells, Shiga toxin protein synthesis inhibition reporter | hit rate 9.2% among 290,000; in the data active = inhibition mostly above about 28%, no sharp cut-off; inactive = mostly below about 43%; note: 0% is about no effect
* marks the source's active call; other numbers are inactive results. Most compounds without a hit are left out; they make up all but 21% or so of the library. Unless noted, calls come from the whole dose curve; as a rule, active = well fitted inhibition curve with a large enough effect; inconclusive = small, poorly fitted or top-dose-only effect, or another doubt; inactive = no such curve, though single readings can be large or run the other way.

What do the screens show for `O=C1C(Cl)=C(N2CCCCC2)C(=O)C(Cl)=C1c1cnc(N2CCCCC2)s1`?
NS1 inh: 0%; Pf growth 96h: -6%; CHX counter: -3; Pf growth 48h: 10µM*; Shiga inhibitor: 13

How did CNC(=S)N/N=C/c1ccccc1Cl do in these assays?
NS1 inh: -2%; Pf growth 96h: 58%; CHX counter: 10; Pf growth 48h: 33%; Shiga inhibitor: -7

What do the screens show for `COc1cccc(NC(=O)COC(=O)CCn2c(C)csc2=O)c1`?
Pf growth 96h: 11%; Pf growth 48h: 1%

How did O=C(Nc1nc2ccccc2s1)c1ccc(Cl)s1 do in these assays?
NS1 inh: -34%; Pf growth 96h: -56%; CHX counter: 32*; Shiga inhibitor: 86*

What do the screens show for `COc1cc2nc(NC(=O)c3ccco3)sc(=O)c2cc1OC`?
NS1 inh: 2%; Pf growth 96h: 13%; CHX counter: 1; Pf growth 48h: 1%; Shiga inhibitor: 14

What do the screens show for `CCOC(=O)c1ccc(-c2c(C)cc3oc(=O)cc(-c4ccccc4)c3c2C)cc1`?
CHX counter: 32*; Shiga inhibitor: inactive

How did O=C(CCC(=O)OCC(=O)c1cccc([N+](=O)[O-])c1)Nc1cccc(Cl)c1Cl do in these assays?
NS1 inh: 3%; Pf growth 96h: -1%; CHX counter: -3; Pf growth 48h: 18%; Shiga inhibitor: 2

Results for CCCCNC(=O)c1cc2c(=O)n3cccc(C)c3nc2n(Cc2ccncc2)c1=N ?
NS1 inh: -1%; Pf growth 96h: -25%; CHX counter: -2; Pf growth 48h: 5.2µM*; Shiga inhibitor: 11

Results for Cc1cc2nc(Sc3c([N+](=O)[O-])nc(C)n3Cc3ccccc3)[nH]c2cc1C ?
NS1 inh: -2%; Pf growth 96h: inconclusive; CHX counter: -2; Pf growth 48h: 10µM*; Shiga inhibitor: -10

Results for CN(C(=O)CSc1ncc(C(F)(F)F)cc1Cl)c1c(N)n(Cc2ccccc2)c(=O)[nH]c1=O ?
NS1 inh: 13%; Pf growth 96h: 43%; CHX counter: -2; Pf growth 48h: 5%; Shiga inhibitor: 23

What do the screens show for `O=C(CCc1ccccc1)NCCSCc1c(F)cccc1Cl`?
NS1 inh: -38%; Pf growth 96h: inconclusive; CHX counter: 23*; Pf growth 48h: -14%; Shiga inhibitor: 14

Results for CCOC(=O)[C@H]1[C@H]2COc3cc(OC)ccc3[C@@H]2N2C(=O)CN(Cc3ccc(C)cc3)C(=O)[C@@]12C ?
Pf growth 96h: 2.6µM*; Pf growth 48h: 10µM*

Results for C[C@H](NC(=O)c1nc[nH]c1C(=O)NCCCCCN)C(=O)OC(C)(C)C ?
Pf growth 96h: 72%; Pf growth 48h: 11%

Results for c1ccc(-c2oc3ncnc(NCCN4CCOCC4)c3c2-c2ccccc2)cc1 ?
NS1 inh: -116%; Pf growth 96h: 14%; CHX counter: -4; Pf growth 48h: inconclusive; Shiga inhibitor: -24

Results for CC(C)c1ccc(NC(=S)NC2CCCCCC2)cc1 ?
NS1 inh: -9%; Pf growth 96h: 3%; CHX counter: 32*; Pf growth 48h: -23%; Shiga inhibitor: 69*

What do the screens show for `O=C(N[C@@H](Cc1ccccc1)C(=O)N1CCN(S(=O)(=O)c2ccc(F)cc2)CC1)c1ccco1`?
Pf growth 96h: -16%; Pf growth 48h: inconclusive

What do the screens show for `Cc1cc(C)cc(C(=O)NN2CCN(C)CC2)c1`?
NS1 inh: 4%; Pf growth 96h: inconclusive; CHX counter: 2; Pf growth 48h: 3%; Shiga inhibitor: -4

Results for C/C(=C\C(=O)OCCCCCCCCC(=O)O)C[C@@H]1OC[C@H](C[C@@H]2O[C@H]2[C@@H](C)[C@H](C)O)[C@@H](O)[C@H]1O ?
Pf growth 96h: 0.03µM*; Pf growth 48h: 0.19µM*

What do the screens show for `CCOC(=O)C(C)n1cnc2c(cnn2-c2ccc(Cl)cc2)c1=O` (configuration not stated)?
NS1 inh: 2%; Pf growth 96h: 13%; CHX counter: 11; Pf growth 48h: 52%; Shiga inhibitor: -25

Results for Cc1nc2c(c(=O)[nH]1)CSCC2 ?
CHX counter: 5; Shiga inhibitor: -5

What do the screens show for `COc1ccc(C(=O)COC(=O)CCN=C2NS(=O)(=O)c3ccccc32)c(OC)c1`?
Pf growth 96h: 11%; Pf growth 48h: -19%

How did CN(CC(=O)Nc1ccc2c(c1)CCC2)CC(=O)Nc1ccccc1Br do in these assays?
Pf growth 96h: 10%; CHX counter: -1; Pf growth 48h: 5%; Shiga inhibitor: -16

Results for O=C(c1ccc(Cl)cc1)N1CCC(c2nc(-c3cccs3)no2)CC1 ?
NS1 inh: -39%; Pf growth 96h: 22%; CHX counter: -2; Pf growth 48h: 7%; Shiga inhibitor: 2

Results for CCOc1ccc(N=C(NC#N)SCC(=O)NC2CC2)cc1 ?
NS1 inh: -1%; Pf growth 96h: -6%; CHX counter: -2; Pf growth 48h: 44%; Shiga inhibitor: 31

Results for Cc1cccc(C)c1OCCNC(=O)C(=O)NCc1ccco1 ?
NS1 inh: 1%; Pf growth 96h: inconclusive; CHX counter: -1; Pf growth 48h: 12%; Shiga inhibitor: -3

How did Cc1ccc(-c2cc(C(=O)N3CCN(c4ccccc4O)CC3)c3ccccc3n2)cc1 do in these assays?
Pf growth 96h: inconclusive; Pf growth 48h: 3.3µM*

Results for Cc1ccc2sc(N(CCCN(C)C)C(=O)c3ccc(S(=O)(=O)N(C)C)cc3)nc2c1C ?
Pf growth 96h: inconclusive; CHX counter: -10; Pf growth 48h: inconclusive; Shiga inhibitor: 11

What do the screens show for `COc1cc(O)c(C(CCN2CCCC(C)C2)c2ccc(N(C)C)cc2)c(OC)c1` (configuration not stated)?
NS1 inh: -10%; Pf growth 96h: 0.47µM*; CHX counter: -2; Pf growth 48h: 0.74µM*; Shiga inhibitor: 11

Results for CCCC(CCC)c1nc2ccncc2[nH]1 ?
Pf growth 96h: 2%; CHX counter: -1; Pf growth 48h: -16%; Shiga inhibitor: 16
